Assay [1] is described as follows: NCI Yeast Anticancer Drug Screen. Data for the rad50 strain (AID 155).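 Also: 0% = growth of vehicle-only cultures of the same strain.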 The settings on record: S. cerevisiae rad50 strain growth inhibition; at 50.0 µM; stronger effect = higher value. In a few lines: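 A DNA repair-deficient yeast mutant serves as the test organism; compound-induced growth inhibition is calculated against vehicle-treated cells.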
The nature of assay [2]: NCI Yeast Anticancer Drug Screen. Data for the mec2-1 strain (AID 157). The settings on record: S. cerevisiae mec2-1 strain, at 50.0 µM, stronger effect = higher value. The method in brief:
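Compounds were applied to mec2-1 yeast cells. Their growth was then compared with that of vehicle-treated cultures to give growth inhibition.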

Assay [3] in a line: NCI Yeast Anticancer Drug Screen. Data for the sgs1 mgt1 strain (AID 161).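 Also: 0% = growth of cultures given vehicle only.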 The settings on record: S. cerevisiae sgs1 mgt1 strain, at 50.0 µM, stronger effect = higher value. In a few lines:
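Compounds are added to genetically altered yeast, and growth is compared with cultures given vehicle alone to give percent inhibition.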

Assay [4] in a line: NCI Yeast Anticancer Drug Screen. Data for the cln2 rad14 strain (AID 165).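 Also: 0% = growth equal to vehicle treated cultures.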 The settings on record: S. cerevisiae cln2 rad14 strain, at 50.0 µM, stronger effect = higher value. In a few lines: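 Strain: cln2 rad14 yeast, altered in cell cycle control and DNA damage repair. Read-out: growth inhibition vs vehicle.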
Assay [5] is described as follows: NCI Yeast Anticancer Drug Screen. Data for the bub3 strain (AID 167). The settings on record: S. cerevisiae bub3 mutant strain, at 50.0 µM, stronger effect = higher value. In a few lines: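 Inhibition values come from growth of compound-treated mutant yeast normalised to vehicle-treated controls.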
Assay [6] is described as follows: NCI Yeast Anticancer Drug Screen. Data for the mlh1 rad18 strain (AID 175). The settings on record: S. cerevisiae mlh1 rad18 strain growth inhibition; at 50.0 µM; stronger effect = higher value. In a few lines:
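A repair-deficient yeast strain is exposed to test compound, and growth is scored relative to vehicle-treated controls.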

Compounds without any hit were thinned out: in the full panel of roughly 79,000, 15% have a hit. Unmarked numbers belong to inactive results. The source made the active and inactive calls. Rule as the data show it: active = growth inhibition above about 70%; inactive = the rest. Where a SMILES comes first, the peptide text is derived from it. [ ]: non-standard residue; d: D form. Abu = CC[CH](N)C(=O)O

The text below walks through data of PubChem BioAssay (NCI).

As to `Oc1ccc(-c2nc(-c3cccnc3)c(-c3ccc(Cl)cc3)[nH]2)cc1`, the growth inhibition in assay [1] was 3.25%; in assay [2], -19.2%; in assay [3], 19.9%; in assay [4] it was 12.8%; in assay [5], 39.6%; in assay [6], 81.7% (active).

With `CCC(N)C(=O)NC(C(N)=O)C(C)C` (centres undefined) (H-[Abu]-Val-NH2; configuration not given here), the growth inhibition in assay [1] is 11.1%; in assay [2] it was -9.75%; in assay [3], -1.55%; in assay [4] it was -42.4%; in assay [5] it was -4.7%; in assay [6], 13.2%.

As for `O=C(c1cccs1)c1ccc2ccccc2c1C(=O)O`, the growth inhibition in assay [1] was -6.95%; in assay [2] it was -11%; in assay [3] it was -0.85%; in assay [4] it was 3.9%; in assay [5], 58.5%; in assay [6], 4.7%.

`Cc1ccc(S(=O)(=O)OC2COC3C2OC2OC(C)(C)OC23)cc1` (centres undefined): the growth inhibition in assay [1] is 19.1%; in assay [2] it was 11.2%; in assay [3], 0.2%; in assay [4], -9.1%; in assay [5] it was 7.4%; in assay [6], 0.35%.

Regarding `C=C(C(=O)O)C(=O)O`, the growth inhibition in assay [1] is -14.4%; in assay [2], -3.6%; in assay [3], -2.2%; in assay [4], 4.35%; in assay [5] it was 2%; in assay [6], -4.7%.

Take `O=C(CCCCCCCCC(=O)OCC1OC(n2cnc3c(=O)[nH]cnc32)C(O)C1O)OCC1OC(n2cnc3c(=O)[nH]cnc32)C(O)C1O` (centres undefined): the growth inhibition in assay [1] is -47.5%; in assay [2] it was -44.7%; in assay [3], -42.3%; in assay [4] it was -8.3%; in assay [5], -22.9%; in assay [6], -35.3%.

On to `COc1ccc(Nc2nc(NNC(=O)Cc3ccccc3)nc(NNC(=O)c3ccncc3)n2)cc1`, for which the growth inhibition in assay [1] was 8.5%; in assay [2], 20.1%; in assay [3], 30.1%; in assay [4] it was 19.2%; in assay [5] it was 27.2%; in assay [6], 30.4%.

Turning to `Cc1ccc2c(=O)cc(-c3ccccc3)[nH]c2n1`, the growth inhibition was -48% in assay [1]; -57% in assay [2]; -42.1% in assay [3]; 11.8% in assay [4]; -59.1% in assay [5]; -41.1% in assay [6].

For the compound `CC(=O)CC(C)(C)S(=O)(=O)c1ccc(C)cc1`, the growth inhibition is 4% in assay [1]; -5.05% in assay [2]; 24.4% in assay [3]; -26.4% in assay [4]; 11.8% in assay [5]; 5.05% in assay [6].

Regarding `O=C1N/C(=N\OCCc2ccccc2)CC(NOCCc2ccccc2)N1` (centres undefined), the growth inhibition was -0.2% in assay [1]; 18.8% in assay [2]; 2.25% in assay [3]; -11.6% in assay [4]; 40.5% in assay [5]; 7.5% in assay [6].

On to `Cc1cc(=O)[nH]c(NN2C(Cl)C(=O)C2c2cccc([N+](=O)[O-])c2)n1` (centres undefined), for which the growth inhibition in assay [1] was 18.1%; in assay [2], -32.5%; in assay [3] it was -0.3%; in assay [4] it was -7.1%; in assay [5], -7.45%; in assay [6] it was -33.6%.

With `COc1ccc(/C=N/NC(=O)c2ccccc2OC)cc1`, the growth inhibition is 1.85% in assay [1]; 19.6% in assay [2]; 29.9% in assay [3]; -11.5% in assay [4]; -10.8% in assay [5]; 36.1% in assay [6].

Consider `Cn1cnc([N+](=O)[O-])c1Sc1nc(N)nc2c1ncn2C1OC(CO)C(O)C1O` (centres undefined), for which the growth inhibition is -9.3% in assay [1]; 20.3% in assay [2]; 15.6% in assay [3]; 25.1% in assay [4]; 14.2% in assay [5]; -8.5% in assay [6].

For the compound `CCCCOC(=O)C(=O)C(CC(C(=O)Cc1ccccc1)c1ccccc1)C(=O)C=C(C)C` (centres undefined), the growth inhibition in assay [1] is -0.1%; in assay [2] it was -5.3%; in assay [3] it was -0.7%; in assay [4], -12.1%; in assay [5], 27.2%; in assay [6], -18.2%.

With `Cc1cc(O)cc2oc(=O)ccc12`, the growth inhibition in assay [1] was -34.4%; in assay [2], -23.4%; in assay [3], -9.9%; in assay [4], -11.7%; in assay [5] it was -11.7%; in assay [6] it was -15.2%.

For `CC(NC(=O)C(N)CC(=O)O)C(=O)OC12CC3CC(CC(C3)C1)C2` (centres undefined), the growth inhibition is -55.5% in assay [1]; -62.4% in assay [2]; -22.6% in assay [3]; -0.95% in assay [4]; 12.7% in assay [5]; -10.8% in assay [6].

On to `NN1CCCC(O)C1` (centres undefined), for which the growth inhibition in assay [1] is -0.15%; in assay [2], -18.4%; in assay [3], 4.75%; in assay [4], 4.5%; in assay [5] it was 5.1%; in assay [6] it was 5.4%.

Consider `CCCCSc1nc2c(=O)[nH][nH]c(=O)c2n1Cc1ccccc1`, for which the growth inhibition is 11.9% in assay [1]; 3.45% in assay [2]; 23.2% in assay [3]; 14.7% in assay [4]; -0.8% in assay [5]; 1.5% in assay [6].

Take `COC(=O)c1ccc2cc1Nc1c(C#N)cnc(=S)n1-2`: the growth inhibition is -2.3% in assay [1]; 13.4% in assay [2]; 11.2% in assay [3]; 23.1% in assay [4]; 14.5% in assay [5]; 18.1% in assay [6].
